aSyn 5UTR act: Activators working through SNCA 5'UTR binding (MLPCN); alpha-synuclein 5'UTR reporter, activators screen; AID 1814; activity score, % (tested at 7.5 µM), hits read low; 7.1% of 300,000 active; in the data active = activity score below about -60%
An asterisk follows results filed as active. Only a sample is shown.

SMILES	aSyn 5UTR act
COc1ccc(C(=O)Nc2ccc3nc(C)c(C)nc3c2)cc1	-87*
Cc1ccccc1NC(=O)c1ccc2c(c1)OCCO2	-157*
CC(C)(C)CC(=O)Nc1nnc(CCc2ccccc2)s1	-113*
COc1cc(CNc2ccc3[nH]c(=O)[nH]c3c2)ccc1OCc1cccc(C)c1	-84*
O=C(c1cc(-c2ccc(Cl)c(Cl)c2)on1)N1CCCCC1	-193*
S=c1[nH]nc(-c2ccco2)n1/N=C/C(Cl)=C/c1ccccc1	-172*
O=C(COC(=O)/C=C/c1cccs1)Nc1nc(-c2cccc(Br)c2)cs1	-79*
COc1ccc(C(=O)/C(=C/O)N=Nc2ccc(F)cc2)cc1	-64*
Cc1ccc(C(=O)NC2CCC(C)CC2)s1 (stereo not drawn)	-92*
COc1cc(/C=C/C(=O)c2ccc(O)cc2)ccc1OCC#N	-134*
Cc1cccc(NC(=O)Nc2cc(C)cc(C)n2)c1	-184*
C(=N/Nc1nc(-c2ccccc2)cc(-c2ccccc2)n1)/c1cccnc1	-121*
Cc1ccc2nc(NC(=O)CCn3cccc3)sc2c1	-115*
CCOC(=O)c1sc(-c2ccc(OC)cc2)cc1NC(C)=O	-73*
CCc1ccc2nc(NC(=O)c3ccc4c(=O)[nH]c(CN5CCOCC5)nc4c3)sc2c1	-107*
O=C(N/N=C/c1ccc(OC(=O)c2ccco2)cc1)c1ccccn1	-123*
O=C(Cc1ccc(-c2ccccc2)cc1)Nc1ncccc1O	-97*
CN(C)CCCN(C(=O)c1ccc(S(=O)(=O)N2CCc3ccccc3C2)cc1)c1nc2ccc(F)cc2s1	99
CCCCN1C(=O)CC(Nc2ccc(CC)cc2)C1=O (stereo not drawn)	-125*
O=C(c1cc2ccccc2o1)c1nc2c(n1O)CCCCC2	-73*
COc1cc(-c2nc(-c3ccc(Br)o3)no2)cc(OC)c1OC	-76*
CC(C)(C)NC(=O)Nc1ccc2nccnc2c1	-96*
O=[N+]([O-])c1cccc(-c2csc(N/N=C/c3cccc(O)c3)n2)c1	-216*
CCN(CC)c1ccc(NC(=O)c2cccnc2)cc1	-67*
Cc1ccc(C)c(/C=N/Nc2ccccn2)c1	-139*
SMILES	aSyn 5UTR act
COc1cc(/C=C2\SC(=S)N(CCC(=O)NC3CCCC3)C2=O)cc(OC)c1OC	-71*
CC(=O)Nc1ccccc1C(=O)C(=O)Nc1ccccc1	-96*
COc1ccc(NC(=O)C2C3CC/C=C\CCC32)cc1 (stereo not drawn)	-141*
COc1ccc(-c2noc(CSc3ccccc3)n2)cc1OC	-114*
COc1ccc(NC(=O)/C(C#N)=C\c2ccc(N3CCOCC3)o2)cc1	-95*
Clc1ccc(/C=N/Nc2nc(Cl)nc3ccccc23)cc1	-172*
CC1CCCCN1C(=O)c1cc(-c2ccc(Cl)c(Cl)c2)on1 (stereo not drawn)	-222*
Cc1ccc(/C=C/c2nc3ccccc3c(=O)[nH]2)cc1	68
CCOC(=O)C(CC)(CC)C(=O)/C=C/c1cccc(Br)c1	-74*
N#CC(=C1CCCC1)c1nc(-c2cc3ccccc3oc2=O)cs1	-232*
Cn1nc(C(=O)Nc2nc3ccccc3[nH]2)c2ccccc2c1=O	-144*
CCN(CC)C(=O)COc1ccc(-c2ccccc2)cc1	-116*
c1cncc(-c2noc(-c3cccc4ccccc34)n2)c1	-225*
CC(=O)N/C(=N\c1nc(C)cc(C)n1)Nc1ccc2ccccc2c1	-166*
CC(=O)c1cccc(NC(=O)CN2C(=O)COc3ccc(S(=O)(=O)N4CCOCC4)cc32)c1	73
O=C(/C=C\c1ccccc1OC(=O)c1ccccc1F)c1cc2ccccc2o1	-132*
CCN1CCN(C(=O)c2ccc(-c3nc4ccccc4s3)s2)CC1	-66*
COc1ccccc1C(=O)NC(=S)Nc1ccc(N2CCCC2)cc1	-83*
Cn1nnc(NC(=O)c2ccc(C(C)(C)C)cc2)n1	-95*
C=CCN1C(=O)c2cccc3c(N4CCCCC4)ccc(c23)C1=O	-66*
CNC(=O)c1cc2c(ccc3ccccc32)o1	-60*
COc1ccc(-c2cn(CC3CCCCC3)nn2)cc1	-120*
Cc1cccc(NC(=O)Nc2cccc(F)c2)n1	-119*
Cc1c(/C(O)=C2/C(=O)C(=O)N(Cc3cccnc3)C2c2cccs2)cnn1-c1ccccc1 (stereo not drawn)	-152*
CCOC(=O)c1cc([N+](=O)[O-])sc1NC(=O)c1ccc(S(=O)(=O)N2CC3(C)CC2CC(C)(C)C3)cc1 (stereo not drawn)	55
SMILES	aSyn 5UTR act
O=C(Nc1nccs1)c1ccc(Br)o1	-102*
Cn1ccsc1=NC(=O)c1ccc(CS(C)(=O)=O)cc1	-66*
CCCn1c(C)cc(C(=O)CSc2nc3ccccc3c(=O)n2Cc2ccco2)c1C	-219*
O=C(Nc1ccc(F)c(F)c1)c1ccc2c(c1)OCO2	-156*
Cc1nc(Nc2nc3ccccc3o2)nc2c1CCC2	71
O=C(O)c1ccccc1-c1ncc(-c2ccccc2)o1	-137*
COc1cc2[nH]c3c(=O)n4c(nc3c2cc1OC)SCCC4	-97*
O=C(COc1ccc2ccccc2c1Br)Nc1ncn[nH]1	-68*
Brc1ccc(-c2nnc(-c3ccccc3Br)o2)cc1	-100*
Cc1cccc(C(=O)NC(=O)Nc2c(C)cc(C)nc2C)c1	-147*
O=[N+]([O-])c1cccc2ccc(/C=C/c3ccc(Cl)cc3)nc12	-149*
COc1ccccc1Nc1nc(C)cs1	-106*
NC(=O)c1c(NC(=O)C2CCCO2)sc2c1CCCC2 (stereo not drawn)	-74*
Cc1ccc2cc(CCNC(=O)c3ccco3)c(=O)[nH]c2c1C	-138*
Cc1ccn2c(c1)nc(=S)n2C(=O)c1ccccc1	-100*
COc1cc2c(cc1NC(=O)C(C)Sc1ccc(C)cc1)oc1ccccc12 (stereo not drawn)	-109*
O=C1C(Cl)=C(N2CCOCC2)C(=O)N1CCc1ccccc1	-212*
Cc1ccc2nc(NC(=O)CCCC(=O)O)sc2c1	102
CN(C(=O)c1ccc2c(c1)OCO2)C1CCCCC1	-82*
Cc1ccc(-n2nnc(-c3cc4ccccc4nc3Cl)n2)cc1	-148*
c1ccc(-n2nnnc2Oc2ccc(-c3nnco3)cc2)cc1	-62*
Fc1cccc2sc(Nc3nc4ccccc4s3)nc12	-309*
O=[N+]([O-])c1cccc(-c2noc(-c3cccs3)n2)c1	-147*
Oc1ccc(-c2csc(-c3ccccc3)n2)cc1O	-224*
Cc1ccc(S(=O)c2snnc2C)cc1 (stereo not drawn)	-66*
SMILES	aSyn 5UTR act
O=C1/C(=C/c2ccc(O)c(O)c2)SC(=S)N1Nc1ccccc1	-146*
COc1ccc(CCNC(=O)c2cc3c(=O)n4cccc(C)c4nc3n(CCCN3CCOCC3)c2=N)cc1	-67*
O=C(Nc1ccc(-c2cn3c(n2)SCC3)cc1)c1ccc2ccccc2n1	-186*
Cc1csc(NC(=O)c2ccc(N3CCCC3=O)cc2)n1	101
CSc1ccc(C2N=C(c3ccccc3)NO2)cc1 (stereo not drawn)	-128*
Cc1ccc(-c2nc3ncccc3o2)cc1N	-106*
NC(=O)CSCc1nc2ccccc2s1	-65*
O=C(Nc1nc2cc3c(cc2s1)OCCO3)c1ccco1	66
CC(=O)Nc1nc(CCC(C)C)cc2c1c(=O)oc1ccccc12	61
COc1cccc(NC(=O)c2ccc(NC(=O)C(C)C)cc2)c1	-115*
CS(=O)(=O)n1nc(-c2ccc(Cl)cc2)nc1SCc1ccccc1	-112*
Nc1nc(Nc2ccccc2F)nc(N2CCCC2)c1[N+](=O)[O-]	-131*
C/C(=N\Nc1ccc(C)c(Cl)c1)c1ccncc1	-77*
C/C(=N\Nc1cc(N2CCOCC2)ncn1)c1cccc([N+](=O)[O-])c1	-81*
CN1CCN(c2ccc(C(=O)c3ccc(F)cc3)cc2)CC1	-133*
CCc1nnc(NC(=O)C2Cc3ccccc3CN2S(=O)(=O)c2ccc(C)cc2)s1 (stereo not drawn)	-81*
COc1cc(OC)cc(-c2nnc(SCc3c(F)cccc3Cl)o2)c1	-101*

Screening results as filed in PubChem BioAssay.
